These results are taken from PubChem BioAssay (NCI).

Where “and” joins values, the source holds several entries; their conditions need not be identical. Identical values can stand only once. Compounds without any hit were thinned out: in the full panel of roughly 83,000, 20% have a hit.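 Activity criterion: percent growth below 10, measured after cells in 96-well plates were exposed to a single compound concentration for 48 hours.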 Calls of active or inactive are those of the source.

Among the test systems are SR leukemia; OVCAR-8 ovarian; OVCAR-5 ovarian; OVCAR-4 ovarian; SK-OV-3 ovarian; IGROV1 ovarian; OVCAR-3 ovarian; HS 578T breast; NCI/ADR-RES ovarian; T-47D breast; BT-549 breast; MDA-MB-435 melanoma; SW-620 colon; MCF7 breast; HCT-116 colon; HCC-2998 colon; KM12 colon; RPMI-8226 leukemia.
What all share (assay): NCI-60 one-dose screen, 48 h (100 = growth as untreated, 0 = no growth, -100 = all killed)
Common to all, as to settings: 10 µM unless noted

In the case of `C/C(=N\NC(=O)c1ccncc1)c1ccccc1O`, the growth was 17.7% (inactive) and 16% (inactive) with SR leukemia; 37.1% (inactive) and 10.9% (inactive) in the assay on OVCAR-8 ovarian; 48.2% (inactive) and 51% (inactive) in the assay on OVCAR-5 ovarian; 20% (inactive) and 22.5% (inactive) with OVCAR-4 ovarian; 45.6% (inactive) and 38.4% (inactive) in the assay with SK-OV-3 ovarian; 32.1% (inactive) and 19.1% (inactive) in the assay with IGROV1 ovarian. Moreover, the growth with OVCAR-3 ovarian was 20.3% (inactive) and 12.6% (inactive); in the assay with HS 578T breast, 76.1% (inactive); in the assay with NCI/ADR-RES ovarian, 18% (inactive) and 16.9% (inactive); in the assay with T-47D breast it was 30.8% (inactive) and 24.3% (inactive); with BT-549 breast it was 52% (inactive) and 20.7% (inactive); in the assay with MDA-MB-435 melanoma, 50.5% (inactive) and 57.5% (inactive). For the same molecule, the growth with SW-620 colon is 34.2% (inactive) and 42.3% (inactive); in the assay on MCF7 breast, 13.2% (inactive) and 13.4% (inactive); in the assay on HCT-116 colon, 5.77% (active) and 2.15% (active); in the assay on HCC-2998 colon it was 25% (inactive) and 32.1% (inactive); with KM12 colon, 31.9% (inactive) and 34.4% (inactive).
As for `O=S1(=O)CC(Br)C(Br)C1` (stereo not given), the growth in the assay with SR leukemia was 53.6% (inactive); in the assay with RPMI-8226 leukemia, 85.5% (inactive) and 82.5% (inactive); in the assay with OVCAR-8 ovarian, 62.7% (inactive) and 88.9% (inactive); in the assay on OVCAR-5 ovarian, 96.4% (inactive) and 108% (inactive); in the assay on OVCAR-4 ovarian it was 63.1% (inactive) and 96% (inactive); in the assay on IGROV1 ovarian it was 90.1% (inactive) and 59% (inactive). The growth is 50.3% (inactive) and 75.7% (inactive) in the assay with OVCAR-3 ovarian; 91.4% (inactive) and 89.7% (inactive) in the assay with HS 578T breast; 68.5% (inactive) and 110% (inactive) in the assay with NCI/ADR-RES ovarian; 34.5% (inactive) and 63% (inactive) with T-47D breast; 77.7% (inactive) and 82.9% (inactive) with BT-549 breast; 80.5% (inactive) and 95.1% (inactive) in the assay with MDA-MB-435 melanoma. Besides, the growth in the assay on SW-620 colon is 32.1% (inactive) and 29.8% (inactive); in the assay on MCF7 breast, 56.9% (inactive) and 63.7% (inactive); in the assay on HCT-116 colon, 18.2% (inactive) and 66.8% (inactive); in the assay on HCC-2998 colon, 102% (inactive) and 117% (inactive); with KM12 colon, 105% (inactive) and 116% (inactive).
With `CO/N=C/C=C\C(=O)N/C=C/C[C@H]1/C=C/[C@H](O)/C=C\C=C\c2cccc(O)c2C(=O)O1`, the growth with SR leukemia was 6.08% (active) and 20.5% (inactive); in the assay on OVCAR-8 ovarian, 27.5% (inactive) and 29.7% (inactive); in the assay with OVCAR-5 ovarian, 39.5% (inactive) and 44.7% (inactive); in the assay on OVCAR-4 ovarian, 72% (inactive) and 69.4% (inactive); in the assay with SK-OV-3 ovarian, 49.6% (inactive) and 35% (inactive); in the assay on IGROV1 ovarian, 36.5% (inactive) and 40.3% (inactive). For the same molecule, the growth with OVCAR-3 ovarian was 60.9% (inactive) and 36.3% (inactive); with HS 578T breast, 50.9% (inactive) and 57.1% (inactive); with NCI/ADR-RES ovarian, 44.4% (inactive) and 32.6% (inactive); with T-47D breast, 16.4% (inactive) and 17.4% (inactive); with BT-549 breast, 31.6% (inactive) and 46.9% (inactive); in the assay on MDA-MB-435 melanoma it was 6.42% (active) and -15.8% (active). Further, the growth was 17.5% (inactive) and 8.83% (active) in the assay on SW-620 colon; 35.6% (inactive) and 26.1% (inactive) in the assay with MCF7 breast; 21.3% (inactive) and 14.9% (inactive) with HCT-116 colon; 34.3% (inactive) and 20.8% (inactive) in the assay on KM12 colon.
On to `Clc1ccc(SSc2ccc(Cl)cc2)cc1`, for which the growth in the assay with SR leukemia was 104% (inactive); in the assay with OVCAR-8 ovarian, 97.6% (inactive) and 86% (inactive); in the assay on OVCAR-5 ovarian, 93.9% (inactive) and 119% (inactive); in the assay with OVCAR-4 ovarian, 103% (inactive) and 84.9% (inactive); in the assay with SK-OV-3 ovarian it was 106% (inactive) and 125% (inactive); with IGROV1 ovarian, 102% (inactive) and 83.4% (inactive). Also, the growth in the assay with OVCAR-3 ovarian is 101% (inactive) and 110% (inactive); with HS 578T breast it was 97.9% (inactive) and 93.4% (inactive); in the assay on NCI/ADR-RES ovarian, 99.2% (inactive) and 81.8% (inactive); in the assay with T-47D breast, 96.2% (inactive) and 103% (inactive); in the assay with BT-549 breast, 89% (inactive) and 9.06% (active); in the assay with MDA-MB-435 melanoma it was 94% (inactive) and 100% (inactive). For the same molecule, the growth was 97.3% (inactive) and 88.8% (inactive) in the assay on SW-620 colon; 102% (inactive) and 75.1% (inactive) in the assay with MCF7 breast; 95.9% (inactive) and 71% (inactive) with HCT-116 colon; 96.8% (inactive) and 98% (inactive) in the assay with HCC-2998 colon; 107% (inactive) with KM12 colon.
Consider `CN(C)c1ccc(/C=C(\C#N)c2ccccc2)cc1`, for which the growth in the assay on SR leukemia was -18.5% (active) and 14.1% (inactive) and 8.15% (active); with RPMI-8226 leukemia it was -23% (active) and 37.2% (inactive) and 10.1% (inactive); in the assay on OVCAR-8 ovarian, 26.9% (inactive) and 43.7% (inactive) and 38% (inactive); in the assay with OVCAR-5 ovarian, 41.5% (inactive) and 62.4% (inactive) and 55.4% (inactive); in the assay with OVCAR-4 ovarian, 48.4% (inactive) and 61.8% (inactive) and 78.6% (inactive); in the assay on IGROV1 ovarian it was -39.9% (active) and 52.4% (inactive) and 43.5% (inactive). Further, the growth was -57.9% (active) and 11.6% (inactive) and -12.2% (active) in the assay on OVCAR-3 ovarian; 28.3% (inactive) and 56.2% (inactive) and 28.9% (inactive) with HS 578T breast; -41.2% (active) and 13.3% (inactive) and 20.9% (inactive) in the assay on NCI/ADR-RES ovarian; 39.5% (inactive) and 36.1% (inactive) and 29.8% (inactive) in the assay on T-47D breast; 51.3% (inactive) and 52.8% (inactive) and 49.5% (inactive) in the assay with BT-549 breast; -44.1% (active) and -7.42% (active) and -26.3% (active) with MDA-MB-435 melanoma. In addition, the growth is 18.1% (inactive) and 33.3% (inactive) and 21.8% (inactive) in the assay with SW-620 colon; 23.6% (inactive) and 24.5% (inactive) and 33% (inactive) in the assay on MCF7 breast; 17.4% (inactive) and 27.1% (inactive) and 19.8% (inactive) in the assay with HCT-116 colon; -28.9% (active) and 68.2% (inactive) and 47.7% (inactive) in the assay with HCC-2998 colon; 13% (inactive) and 38.8% (inactive) and 28.7% (inactive) in the assay with KM12 colon.
Turning to `NC(=S)NS(=O)(=O)c1ccc(N)cc1`, the growth in the assay on SR leukemia is 96.5% (inactive); in the assay with RPMI-8226 leukemia it was 110% (inactive); in the assay with OVCAR-8 ovarian, 99.4% (inactive); with OVCAR-5 ovarian it was 106% (inactive); in the assay on OVCAR-4 ovarian, 113% (inactive); in the assay on IGROV1 ovarian, 107% (inactive). Also, the growth in the assay with OVCAR-3 ovarian was 123% (inactive); with HS 578T breast, 101% (inactive); in the assay with NCI/ADR-RES ovarian it was 104% (inactive); with T-47D breast, 108% (inactive); in the assay on BT-549 breast, 128% (inactive); with MDA-MB-435 melanoma, 104% (inactive). In addition, the growth was 110% (inactive) with SW-620 colon; 101% (inactive) in the assay with MCF7 breast; 101% (inactive) in the assay on HCT-116 colon; 106% (inactive) in the assay on HCC-2998 colon; 110% (inactive) with KM12 colon.
On to `Nc1ccc(N=Nc2ccc(S(=O)(=O)O)cc2)cc1S(=O)(=O)O`, for which the growth is 108% (inactive) and 157% (inactive) in the assay on SR leukemia; 86.7% (inactive) and 40.2% (inactive) with RPMI-8226 leukemia; 96.5% (inactive) and 79.6% (inactive) in the assay on OVCAR-8 ovarian; 101% (inactive) and 107% (inactive) with OVCAR-5 ovarian; 118% (inactive) and 87.9% (inactive) in the assay with OVCAR-4 ovarian; 79.3% (inactive) and 76.1% (inactive) in the assay on IGROV1 ovarian. For the same molecule, the growth with OVCAR-3 ovarian is 108% (inactive) and 210% (inactive); with HS 578T breast it was 83.7% (inactive) and 88.9% (inactive); with NCI/ADR-RES ovarian, 95.6% (inactive) and 99.4% (inactive); with T-47D breast, 97.9% (inactive) and 98.3% (inactive); with BT-549 breast it was 120% (inactive) and 148% (inactive); with MDA-MB-435 melanoma, 108% (inactive) and 101% (inactive). Also, the growth was 115% (inactive) and 97.8% (inactive) with SW-620 colon; 90.2% (inactive) and 114% (inactive) in the assay with HCT-116 colon; 105% (inactive) and 94.5% (inactive) with HCC-2998 colon; 96.1% (inactive) and 105% (inactive) in the assay with KM12 colon.
With `Oc1nc(NCCc2ccccc2)sc1/C=C1\C=Nc2ncccc21`, the growth is -1.51% (active) and 5.6% (active) in the assay on SR leukemia; 38.7% (inactive) and 39.2% (inactive) in the assay on RPMI-8226 leukemia; 9.67% (active) and 14% (inactive) in the assay with OVCAR-8 ovarian; 18.1% (inactive) and 37.8% (inactive) in the assay on OVCAR-5 ovarian; 32.3% (inactive) and 23.8% (inactive) with OVCAR-4 ovarian; 25.6% (inactive) and 14% (inactive) in the assay on IGROV1 ovarian. For the same molecule, the growth with OVCAR-3 ovarian was 3.41% (active) and 5.65% (active); in the assay with HS 578T breast, 8.82% (active) and 8.78% (active); in the assay with NCI/ADR-RES ovarian, 58.4% (inactive) and 72.9% (inactive); in the assay with T-47D breast it was -1.34% (active) and 2.6% (active); with BT-549 breast, 5.29% (active) and -7.9% (active); in the assay with MDA-MB-435 melanoma it was 18.5% (inactive) and 21% (inactive). The growth in the assay with SW-620 colon was 7.8% (active) and 9.88% (active); with MCF7 breast it was 2% (active) and 4% (active); in the assay with HCC-2998 colon it was 66.2% (inactive) and 53.9% (inactive); with KM12 colon it was 9.25% (active) and 13.1% (inactive).
`COc1cc(NS(C)(=O)=O)ccc1Nc1c2ccccc2nc2c(C)cccc12`: the growth in the assay on SR leukemia was 4.23% (active) and -21.5% (active); in the assay on OVCAR-8 ovarian, 0.169% (active) and 1.18% (active); in the assay on OVCAR-5 ovarian, 4.75% (active) and 8.59% (active); with OVCAR-4 ovarian, 42.9% (inactive) and 62.8% (inactive); in the assay on SK-OV-3 ovarian, 5.9% (active) and 11.9% (inactive); with IGROV1 ovarian, 2.93% (active) and 14.4% (inactive). Also, the growth was -57% (active) and 24.6% (inactive) in the assay on OVCAR-3 ovarian; 32.7% (inactive) and 43% (inactive) with HS 578T breast; 27.7% (inactive) and 40.4% (inactive) in the assay on NCI/ADR-RES ovarian; 2.65% (active) and 4.75% (active) in the assay on T-47D breast; 3.76% (active) and 4.61% (active) in the assay on BT-549 breast; 37.1% (inactive) and 45.7% (inactive) in the assay with MDA-MB-435 melanoma. The growth in the assay with SW-620 colon was 6.14% (active) and 16.4% (inactive); with MCF7 breast, 14.1% (inactive) and 14% (inactive); in the assay with HCT-116 colon, 0.292% (active) and 8.67% (active); in the assay with HCC-2998 colon, -60.5% (active) and -6.07% (active); in the assay with KM12 colon, -32.8% (active) and 7.97% (active).
